Screening data: PubChem BioAssay, National Center for Advancing Translational Sciences (NCATS)
Vaccinia mCherry: vaccinia inhibition (mCherry reporter) | Vaccinia virus mCherry reporter infection, fluorescence | Potency, µM (doses to about 36.5 µM), for the others: at the highest dose activity change, negative = inhibition, actives largely listed as inhibitors | 0.63% of 310,000 active | AID 720579; calls by dose curve; tested in A549 cells; further: potency means the concentration at half of the fitted maximal effect; on the % scale 0 is the no-effect control and ±100 the full control effect; nearly all actives have a fitted effect of over 35% in size
MARV entry inh: Marburg virus entry inhibition | 1.8% of 300,000 active | Potency, µM (top dose mostly 37.8 µM), inactives show at the highest dose activity change, negative = inhibition, usual class: inhibitors | Marburg virus pseudotyped entry inhibition, cell reporter; calls by dose curve; tested in HEK293 cells; further: potency means the concentration at half of the fitted maximal effect; on the % scale 0 is the no-effect control and ±100 the full control effect
LASV entry inh: blocks Lassa virus binding to or entry into cells; 1.2% of 300,000 active; Lassa virus pseudotype entry inhibition, cell reporter; AID 540256; Potency, µM (titrated, usually from 37.9 µM), without a hit: top-dose activity change, negative = inhibition, actives largely listed as inhibitors; calls by dose curve; tested in HEK293 cells; further: potency means the concentration at half of the fitted maximal effect; on the % scale 0 is the no-effect control and ±100 the full control effect; nearly all actives have a fitted effect of over 50% in size
Vaccinia Venus: inhibitors of vaccinia virus (Venus reporter). Vaccinia virus Venus reporter expression, fluorescence. Potency, µM (series often up to 36.5 µM), for inactives: at the highest dose activity change, negative = inhibition, actives largely listed as inhibitors. 0.46% of 330,000 active. AID 720580; calls by dose curve; tested in A549 cells; further: potency means the concentration at half of the fitted maximal effect; on the % scale 0 is the no-effect control and ±100 the full control effect; nearly all actives have a fitted effect of over 30% in size
CHX counter: affects cycloheximide protein synthesis inhibition readout, counter-screen; cell reporter, cycloheximide protein synthesis inhibition counterscreen; max response, %; 12% of 300,000 active; in the data active means max response mostly above about 13%, no sharp cut-off; inactive means mostly below about 14%; further: read at 38.3 µM for the half of the compounds with a filed dose; 0% is about no effect
Shiga inhibitor: Shiga toxin inhibition. Vero cells, Shiga toxin protein synthesis inhibition reporter. inhibition, % at 38.7 µM. 9.2% of 290,000 active; in the data active means inhibition mostly above about 28%, no sharp cut-off; inactive means mostly below about 43%; further: 0% is about no effect
Active calls of the source: *; i = inactive; ? = inconclusive; / = no result shown; + = active, no number; ! = not active in a repeat; [ ] = remark or other dose. Only a selection was taken, and hits are over-represented in it overall.

SMILES	Vaccinia mCherry	MARV entry inh	LASV entry inh	Vaccinia Venus	CHX counter	Shiga inhibitor
COc1cc(N(C)C)c([N+](=O)[O-])cc1C(=O)NC(C)CNc1ccc([N+](=O)[O-])cc1Cl (stereo not given)	i	-25%	3%	?	2	-9
O=C(COC(=O)CCSc1ccccc1)NCc1ccccc1	i	?	-25%	-5%	10	11
COc1cc(NC(=O)COC(=O)CNC(=O)c2ccc(C)cc2)c(C)cc1[N+](=O)[O-]	/	/	/	/	2	-16
Cc1nc(Nc2nc(CSc3nc4ccccc4[nH]3)cc(=O)[nH]2)nc2ccccc12	10µM*	13µM*	?	10µM*	-5	-16
CC(=NC1CC1)c1c(-c2ccccc2)[nH]n(-c2nc3ccccc3s2)c1=O	/	?	0%	/	23	36
CC(C)CC(NC(N)=O)C(=O)NCc1ccc(Cl)cc1 (stereo not given)	-1%	-2%[46.1 µM]	?	0%	14	-3
CC1CCCCC1NC(=O)/C(C#N)=C/c1ccc2c(c1)OCCO2 (stereo not given)	i	13%	-12%	-20%	14	39*
Cc1cccc(-c2nc(C#N)c(NCc3ccco3)o2)c1	/	/	/	/	57*	54*
COc1cc(OC)cc(C(=O)Nn2c(C)nc3ccccc3c2=O)c1	-19%	-2%[46.1 µM]	30%	-10%	-2	-20
CC(=O)Nc1cccc(-c2csc(Nc3ncccn3)n2)c1	/	/	/	/	43*	91*
CNC(=O)c1ccsc1NC(=O)c1ccccc1	-10%	/	/	-11%	25*	16*
COc1ccc(/C=N/NC(=S)Nc2ccccc2)cc1	-12%	22%[46.1 µM]	21%	-2%	55*	75*
COCCC1CCCCN1C(=O)c1cccc(OC2CCN(C3CCCC3)CC2)c1 (stereo not given)	-12%	0%[46.1 µM]	19%[46.1 µM]	-6%	7	-13
COc1cc2c(cc1OC)C13CCN4CC5=CCOC6CC(=O)N2C1C6C5CC43 (stereo not given) (tested in a mixture with another compound)	-5%	/	/	+	-2	9
COc1cccc(N2CC(O)=C(c3nc4ccccc4c(=O)[nH]3)C2=N)c1	?	?	?	2.8µM*	-3	2
C=C(C)Cn1c(-c2ccc(OC)cc2)nc2ccccc21	/	?	-16%	-29%	15	1
O=C(NCc1ccccc1F)C1CCN(c2nn3cc(-c4ccc(F)cc4)nc3s2)CC1	-10%	/	?	0%	/	/
CCOC(=O)NCc1ccc2c(c1)cc(C)n2C	/	3%	-5%	/	15*	23
CCc1nnc(NC(=O)C2CCCO2)s1 (stereo not given)	i	?	29%[46.1 µM]	-3%	17*	27
CC(C)c1cc(C(=O)NC2CCCCC2)no1	/	?	-11%	/	35*	11*
COc1ccc(C(=O)/C=C/Nc2ccc([N+](=O)[O-])cc2)cc1	i	20%	1%	-11%	85*	114*
C=CCN(c1ccc(C(=O)OC)cc1)S(=O)(=O)c1ccccc1	i	9%	3%	-6%	33*	92*
CSc1nnc(CCNC(=O)/C=C/c2cccc(F)c2)n1-c1ccc(F)cc1	i	/	/	-14%	/	/
COc1ccc(/C=C/C(=O)NC(C)C)cc1Br	/	12%	3%	/	13*	4
COC(=O)/C(=N/Nc1ccccc1)N1CCCc2ccccc21	i	?	-18%	-16%	6	-3
SMILES	Vaccinia mCherry	MARV entry inh	LASV entry inh	Vaccinia Venus	CHX counter	Shiga inhibitor
Cc1ccnc(NC(=O)Cn2cc([N+](=O)[O-])cn2)c1	-6%	?	1%	2%	43*	89*
O=C(O)c1ccc(O)cc1O	i	/	/	-11%	/	/
O=C(c1cnc(N2CCCCC2)c2ccccc12)N1CCN(c2ccccc2F)CC1	-8%	/	-13%[46.1 µM]	-17%	/	/
O=C(/C=C\c1ccco1)Oc1cccc2cccnc12	?	?	27%	?	23*	18
CN(C)/C=C/c1oc2ccc(O)cc2c1[N+](=O)[O-]	-9%	-2%[46.1 µM]	17%	-8%	37	146*
c1ccc(OCc2nc3ccccc3[nH]2)cc1	/	4%	?	/	49*	75*
O=C(OCc1ccccc1F)c1ccc2c(c1)-c1ccccc1C2=O	/	14%	2.1µM*	/	6	3
O=C(CCC(=O)Nc1ccccc1)N/N=C/c1ccc2c(c1)OCO2	i	19%[46.1 µM]	2%[46.1 µM]	-11%	40*	71*
COc1cc(Cl)ccc1OC1(C)CCN(Cc2cccn2-c2nccs2)C1 (stereo not given)	?	/	/	11%	/	/
CN(CCc1ccccn1)c1ncnc2[nH]ncc12	i	?	-1%	-18%	19	33*
CCOC(=O)c1ccc(NC(=O)c2cnc3c(-c4ccc(F)cc4)c(C)nn3c2C)cc1	i	/	-30%[46.1 µM]	-10%	/	/
O=C(NCc1ccccc1)NC(=O)c1ccccc1F	/	/	/	/	28*	33*
CCOc1ccc(CNC(=O)c2sc3nc(C)cc(C)c3c2-n2cccc2)cc1	-6%	-15%[46.1 µM]	4%[46.1 µM]	-2%	/	/
CCCC(=O)N1CCc2cc(OC)c(OC)cc2C1COc1ccc2c(C)cc(=O)oc2c1 (stereo not given)	-11%	-4%[46.1 µM]	2%[46.1 µM]	-1%	/	/
Cc1oc(C(C)(C)C)cc1C(=O)Nc1ccc2c(c1)OCO2	-6%	?	-17%	-23%	32*	79*
Cc1cc(OCC(=O)Nc2cccc(-c3nc4ccccc4o3)c2C)cc(C)c1Cl	-25%	/	/	-9%	/	/
O=C(Nc1ccc(N2CCN(C(=O)c3ccc(Cl)cc3)CC2)cc1)c1cc2ccccc2o1	/	-25%	-13%	/	-2	22
CC(C)(C)c1nc2c(C#N)c(-c3ccc(Cl)cc3)ccn2n1	?	?	-24%	-29%	25*	57
CNc1oc(-c2ccc(C)cc2)nc1P(=O)(c1ccccc1)c1ccccc1	-18%	?	21µM*	-26%	7	-9
CC(=O)c1cnc(-c2cccc(Cl)c2)s1	/	/	/	/	14	19
CCOc1ccc(/C=C/c2cc[n+](C)c3ccccc23)cc1OCC	11%	/	/	5%	/	/
Cc1cc(/C=C(\C#N)c2nc3ccccc3[nH]2)c(C)n1C	-21%	?	10µM*	-27%	23*	67*
CCN1CCc2nc3sc(C(=O)c4ccccc4)c(N)c3cc2C1	-29%	?	31%[46.1 µM]	15%	/	/
COCCNC(=O)c1nn(-c2ccc(C)cc2)c(=O)c2c1c1ccccc1n2C	-16%	10%[46.1 µM]	-13%[46.1 µM]	-10%	/	/
COc1ccccc1C(=O)NCC(=O)OCc1csc(-c2ccccc2)n1	-15%	13%	22%	-3%	12	-29
CC(C)c1ccc(N2C(=O)CSC23C(=O)N(C)c2ccccc23)cc1 (stereo not given)	0%	/	-1%[46.1 µM]	10%	/	/
